Assay outcomes from PubChem.
hcDAF-12 act = H. contortus DAF-12 nuclear receptor activators, primary screen, cell-based, luminescence, HEK293, lit1-tk-luc reporter. HEK293 hcDAF-12 lit1-tk-luc reporter; 0% DMSO, 100% Δ7-dafachronic acid. activation, % at 6.8 µM. 1.4% of 370,000 active. AID 652067, 2013;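 active = activation above the mean of all tested compounds plus 3 SD, cut at about 5.5% in these data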;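 note: 100% = response to 3 µM Δ7-dafachronic acid high control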
DAX1 inh-1 = DAX1 (NR0B1) inhibitors on StAR promoter, primary screen, cell-based, luminescence, SF-1 (NR5A1), full-length DAX-1 | inhibition, % at 6.8 µM | 1.1% of 370,000 active | AID 652010, 2013 | HEK293T StAR-luciferase reporter, SF-1/DAX-1 repression relief;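 active = inhibition above the mean over all tested compounds plus 3 SD, cut at about 3.6% in these data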;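 note: 0% = DAX-1 cells with DMSO and 100% = cells lacking DAX-1 with DMSO; higher inhibition means more luminescence from relief of DAX-1 repression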
hgDAF-12 ag = H. glycines DAF-12 receptor agonists, primary screen, cell-based, luminescence, HEK293, GAL4 fusion, UAS-luciferase. Nuclear hormone receptor DAF-12 (Heterodera glycines), GAL4 fusion. HEK293 GAL4-hgDAF12 UAS-luciferase reporter, agonist luminescence; normalized to butyrate control. activation, % at 6.8 µM. 1.8% of 370,000 active. AID 687014, 2013;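 active = activation above a cutoff set at the mean of all screened compounds plus 3 SD, cut at about 10% in these data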;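 note: 0% = DMSO wells and 100% = sodium butyrate wells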
ssDAF-12 act = S. stercoralis DAF-12 nuclear receptor activators, primary screen, cell-based, luminescence, HEK293, GRIP1 co-expression, lit1-tk-luc; Nuclear hormone receptor DAF-12 (Strongyloides stercoralis); HEK293 ssDAF-12/GRIP1 lit1-tk-luc reporter; % of 3 µM dafachronic acid response; activation, % at 6.8 µM; 1% of 370,000 active;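 active = activation above the mean over all tested compounds plus 3 SD, cut at about 0.9% in these data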;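 note: 0% = DMSO-only wells and 100% = 3 µM delta7-dafachronic acid wells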
SMARCA2 act = SMARCA2 (BRM) function activators, primary screen, cell-based, luminescence, high throughput. 1% of 370,000 active. MG213 cells, MMTV-luciferase reporter, dexamethasone, overnight. activation, % at 9.1 µM; in the data active = activation above about 7.8%;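 note: 0% = vehicle wells and 100% = reference activator wells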
DAX1 inh-2 = DAX1 (NR0B1) inhibitors, primary screen, cell-based, HEK293, Gal4-DAX1, luciferase luminescence. Nuclear receptor subfamily 0 group B member 1 (Homo sapiens), P51843. HEK293 Gal4-DAX1 luciferase reporter. inhibition, % at 6.75 µM. 0.99% of 340,000 active;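 active = inhibition above the mean over all tested compounds plus 3 SD, cut at about 4.2% in these data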;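 note: 0% = DAX1-transfected cells with DMSO and 100% = empty-vector control cells with DMSO; inhibition shows as a rise in luminescence from relieved DAX1 repression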
Target sequence (P51843 207-470 limits assumed): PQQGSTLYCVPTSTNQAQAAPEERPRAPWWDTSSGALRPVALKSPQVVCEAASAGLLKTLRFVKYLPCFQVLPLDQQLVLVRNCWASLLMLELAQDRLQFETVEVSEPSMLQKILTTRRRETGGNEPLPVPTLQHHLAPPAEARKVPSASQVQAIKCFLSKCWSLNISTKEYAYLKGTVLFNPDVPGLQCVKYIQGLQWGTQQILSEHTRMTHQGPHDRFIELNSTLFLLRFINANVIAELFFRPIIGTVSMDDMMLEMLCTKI
* hit, by the source's call; . = no result shown. Most compounds without a hit are left out; they make up all but 4.8% or so of the library.

SMILES | hcDAF-12 act | DAX1 inh-1 | hgDAF-12 ag | ssDAF-12 act | SMARCA2 act | DAX1 inh-2
O=C(Nc1cccc2ccccc12)c1ccccc1 | 5.6* | 2 | 10 | 0 | 5 | 2
OC(c1ccccc1)(c1ccccc1)C1CCN(CCCNc2cccc(OC(F)(F)F)c2)CC1 | -2 | 0 | 0 | 1 | -9 | .
N#Cc1ccccc1NC(=S)NC(=O)c1cccs1 | 6.0* | 3 | 10 | 1 | 3 | 2
COc1ccc2c(c1)O/C(=C\c1sccc1C)C2=O | 2 | 0 | 11* | -1 | 2 | 0
N#Cc1ccc(Cn2ccnc2C(=O)Nc2ccccc2)cc1 | -2 | 0 | 0 | -1 | -1 | 1
Cc1ccc(C)c(Nc2nc(-c3cccnc3)cs2)c1 | 1 | 0 | 6 | -2 | 1 | 0
CCc1ccc(NC(=O)c2[nH]c(C)c(C(C)=O)c2C)cc1 | 0 | 2 | 13* | -1 | 3 | 1
N#CCSc1ccc(-c2nc3ccccc3[nH]2)cn1 | 2 | 3 | 11* | 0 | 0 | 0
Cc1nc(NC(=S)NC(=O)c2cccs2)ccc1Br | 5 | 0 | 5 | 1.3* | 4 | 1
COc1ccc(C)cc1NC(=O)CSc1nnc(-c2ccc(Br)cc2)o1 | -1 | 0 | 0 | 0 | -2 | -1
CC(=O)Nc1ccc(C(=O)COC(=O)c2cccs2)c(F)c1 | 2 | 3 | 11* | 0 | 2 | 1
COc1ccc(Cc2nnc(-c3cccc(C)c3)o2)cc1OC | . | . | . | . | . | -1
COC(=O)/C=C1\OCc2ccc(C)cc21 | 0 | -1 | 2 | -1 | -2 | .
COC(=O)N/N=C1\CCCc2c(C)cc(C)cc21 | 0 | 1 | 2 | -1 | -3 | 4.3*
CN(C)CCCNC(=O)CC1C[C@H](C(=O)N2CCOCC2)[C@@]2(CCC3CCCC3)c3[nH]c4ccccc4c3CCN2C1=O (some centres not stated) | 0 | 3.7* | 2 | 0 | -5 | 4.3*
CCCNC(=O)c1cccc(COCC(F)(F)F)c1 | 0 | 0 | 0 | -1 | -1 | -2
C/C(CCc1ccc2c(c1)OCO2)=N\NC(=O)c1ccccc1 | 2 | 0 | 11* | 2.5* | 3 | 0
Nc1c(Cl)ncnc1N/N=C/c1cccnc1 | 1 | 0 | -1 | -1 | -4 | 5.0*
O=C(CCNS(=O)(=O)c1cccs1)N1CCN(c2cccc(Cl)c2)CC1 | -2 | 0 | -1 | -1 | -2 | 0
CCOC(=O)C1/C(=N\O)CC(C)(O)C(C(=O)OCC)C1c1ccc(OC)c(OC)c1 (configuration not stated) | 0 | 0 | -1 | -1 | 3 | 0
O=C1NC(=S)N/C1=C/c1cccnc1 | -2 | 0 | 12* | -2 | -2 | 3
Cn1c(CN2CCN(C(=O)c3ccccc3Cl)CC2)nc2cc([N+](=O)[O-])ccc21 | 0 | 0 | 0 | -2 | -3 | 0
CN(C)CCCN(C(=O)c1cc(Cl)sc1Cl)c1nc2cc3c(cc2s1)OCO3 | 3 | 4.1* | 3 | 0 | 1 | 1
Cc1ccccc1NC(=O)Nc1ccc(C(F)(F)F)cc1 | 0 | 1 | 11* | 0 | -3 | 1
COc1cccc(C2c3[nH]c4ccccc4c3CCN2Cc2cnc(C)s2)c1OC (configuration not stated) | 3 | 0 | 0 | 1.1* | -1 | 0
SMILES | hcDAF-12 act | DAX1 inh-1 | hgDAF-12 ag | ssDAF-12 act | SMARCA2 act | DAX1 inh-2
CSCCC(NC(N)=O)C(=O)Nc1cccc(C#N)c1 (configuration not stated) | -1 | 0 | 4 | -2 | 1 | 5.1*
O=C(CSc1nnc2c(n1)[nH]c1ccc(F)cc12)Nc1ccccc1F | 0 | 0 | -1 | -1 | 0 | -1
O=C(O)c1ccc(CNC(=O)c2ccc(C(F)(F)F)cc2)cc1 | 4 | 1 | 2 | 0 | -2 | 0
Cc1sc(N/N=C/c2cccnc2)nc1-c1ccccc1 | -2 | -1 | -7 | -1 | -1 | -3
CCOC(=O)NC(=O)CSc1nc(C)cc(C)c1C#N | 3 | 3 | 13* | -1 | 3 | -1
CCOc1ccc2oc(C(=O)N3CC(C)OC(C)C3)c(C)c2c1 (configuration not stated) | 0 | -1 | 3 | -1 | 2 | 0
COc1ccc(CNC(=O)CSc2ccsc2[N+](=O)[O-])cc1 | 3 | 2 | 7 | 1.3* | 4 | 0
CC1CCCCN1C(=O)Nc1cccc(Cl)c1 (configuration not stated) | 0 | 0 | 1 | -1 | 0 | 1
O/N=C(\COc1ccccc1O)c1ccccc1 | 0 | 0 | 0 | -1 | -1 | -1
COc1ccc(/C=N/n2cnnc2)cc1COc1ccccn1 | -1 | 1 | 0 | -2 | 0 | 1
CCOC(=O)C1CCN(S(=O)(=O)c2cccc3nonc23)CC1 | -2 | 0 | 1 | -1 | -3 | 0
CC1=NN(C(=O)c2ccccc2F)C(O)(c2ccc(Cl)cc2)C1 (configuration not stated) | 2 | 1 | 6 | -1 | 3 | 6.2*
Cc1cc(=O)[nH]c(SCC(=O)Nc2cccc3ccccc23)c1C#N | . | . | . | . | . | 0
CCn1cc(C(=O)N2CCN(c3ccccc3OC)CC2)c2cc(OC)c(OC)cc2c1=O | -1 | -1 | 0 | -2 | 0 | 4.4*
Oc1cc(O)cc(C=Cc2ccc(O)c(O)c2)c1 | 4 | 4.3* | 10 | 0 | -2 | .
c1ccc(Nc2ccnc(Nc3ccccc3)n2)cc1 | 2 | 1 | 11* | 0 | 1 | 2
